HCV inh – blocks hepatitis C virus. Huh7.5.1 HCVcc-Cre infection, luciferase reporter, 44 h. Potency, µM (series often up to 41.8 µM), for inactives: at the highest dose activity change, negative = inhibition, actives largely listed as inhibitors. hit rate 3.4% among 340,000; further: potency means the concentration at half of the fitted maximal effect; on the % scale 0 is the no-effect control and ±100 the full control effect
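Reporter virus HCVcc-Cre (~0.5 moi) infects cells exposed to compound; seeding density 1,000 cells/well with 4 h settling beforehand. Luminescence, 15 sec read, taken 44 h post-infection following a 15 min RT substrate incubation.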
Pf growth 96h – P. falciparum growth inhibition at 96 hours. P. falciparum luciferase reporter growth, 96 h. Potency, µM (series often up to 28.7 µM), inactives show at the top dose activity change, negative = inhibition, hits mostly inhibitors. hit rate 6.9% among 320,000. AID 504834; further: potency means the concentration at half of the fitted maximal effect; on the % scale 0 is the no-effect control and ±100 the full control effect
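P. falciparum expressing integrated firefly luciferase, in erythrocytes at 2% hematocrit, 0.05% parasitemia, incubated with compounds 96 h at 37 C, 5% CO2. Growth inhibition read as loss of luminescence; two-generation exposure targets delayed-death apicoplast inhibitors.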
Pf growth 48h – P. falciparum growth inhibition at 48 hours (one generation); AID 504832; P. falciparum luciferase growth in erythrocytes, 48 h; hit rate 5.9% among 310,000; Potency, µM (highest dose often 28.7 µM), inactives show top-dose activity change, negative = inhibition, most hits filed as inhibitors; further: potency means the concentration at half of the fitted maximal effect; on the % scale 0 is the no-effect control and ±100 the full control effect
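Growth was read as firefly luciferase luminescence after a 48 h, 37 C, 5% CO2 exposure of compounds to reporter-bearing P. falciparum cultures (0.1% parasitemia, 2% hematocrit final) in Albumax-supplemented RPMI 1640.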
Sm TGR inh – inhibitors of Schistosoma mansoni thioredoxin glutathione reductase. Q962Y6. purified TGR, DTNB reduction, TNB absorbance 405 nm. hit rate 3% among 360,000. Potency, µM (series often up to 114 µM), inactives show top-dose activity change, negative = inhibition, usual class: inhibitors; further: potency means the concentration at half of the fitted maximal effect; on the % scale 0 is the no-effect control and ±100 the full control effect; nearly all actives have a fitted effect of over 60% in size
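TGR 20 nM + NADPH 100 uM (dispensed conc.), cpd preinc 15 min RT; start with NADPH (500 uM addition) then DTNB (15 mM addition). Kinetic TNB absorbance, 405 nm filter. Four-parameter Hill fit across titration.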
HCMV antiviral – inhibitors of human cytomegalovirus; HFF cells, HCMV-luciferase reporter, 72 h; hits give low values; activity change, negative = inhibition, % at 57.5 µM; hit rate 4.5% among 410,000; AID 1259415; in the data active means activity change below about -60%; inconclusive means no clear call, values can overlap the other calls; inactive means above about -39%; further: on the % scale 0 is the no-effect control and ±100 the full control effect
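Inhibition of viral replication was scored as loss of reporter luminescence in HFFs infected with HCMV-luciferase (MOI 1 PFU/cell) for 72 h; compounds tested at 2 doses, normalized to buffer and Salinomycin controls.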
SARS PLP yeast – SARS-CoV PLP inhibition in yeast; AID 485353; S. cerevisiae expressing SARS-CoV PLpro, growth rescue; hit rate 0.19% among 330,000; Potency, µM (highest dose often 32.9 µM), for inactives: at the top dose activity, positive = growth rescue, actives largely listed as activators; calls by dose curve; further: potency means the concentration at half of the fitted maximal effect; 0% is about no effect; nearly all actives have a fitted effect of over 55% in size
* = called active by the depositor; ? = inconclusive; nt = no result given; ! = not confirmed by another sample; [ ] = another dose, or the depositor's remark. Most compounds without a hit are left out; they make up all but 15% or so of the library. Unless noted, the call rests on the fitted dose curve; in most records, active means well fitted curve in the direction sought with a large enough effect; inconclusive means small, poorly fitted or top-dose-only effect, or another doubt; inactive means no such curve, though single readings can be large; an effect the other way counts as inactive or inconclusive.

SMILES | HCV inh | Pf growth 96h | Pf growth 48h | Sm TGR inh | HCMV antiviral | SARS PLP yeast
CCOC(=O)c1cnn(-c2ccc(C(=O)Nc3cc(OC)c(OC)c(OC)c3)cc2)c1N | nt | nt | nt | -6.1% | -0.7 | nt
FC(F)(F)c1nnc2c(Sc3ccccn3)nc3ccccc3n12 | ? | 3.3% | 9.28µM* | 25.1µM* | -2.9 | -0.3%
Cc1ccc(C)c(CN2CCC(CNC(=O)c3cc4ccc5cccnc5c4[nH]3)CC2)c1 | nt | nt | nt | 3.2% | ? | nt
CN(CCO)c1cc(N(C)CCO)c([N+](=O)[O-])cc1[N+](=O)[O-] | -9.2% | -16.2% | 8.4% | -7.8% | -35.2 | -1.9%
O=C(NCCn1ccc2ccccc21)c1ccc(S(=O)(=O)N2CCOCC2)cc1 | 0.2% | ? | ? | -0.1% | -8.2 | -2.2%
CC12C=CC(=O)C=C1[C@@H](F)CC1C2C(O)CC2(C)C1CC[C@]2(O)C(=O)CO (stereo partly specified) | nt | ? | -18.7% | nt | nt | nt
Cc1ccc(NC(=O)ON=C2CCCC2)cc1 | 3.3% | 19.9% | 4.65µM* | 4.5% | -5.8 | nt
CC(=O)N1c2ccc(S(=O)(=O)N3CCC(C(=O)NCCc4ccc(Cl)cc4)CC3)cc2CC1C (stereo unspecified) | 10µM* | 6.3% | ? | -9.9% | -39.6 | -0.8%
CCCn1nc(NC(=O)c2ccco2)c2cc3ccc(C)cc3nc21 | ? | nt | -22.7% | ? | -31.0 | 0.8%
CCN(CC(=O)NCc1ccc(F)cc1)C(=O)c1cccc(S(=O)(=O)N(C)c2ccc(OC)cc2)c1 | ? | nt | nt | nt | -24.8 | nt
COC(=O)[C@@]1(Cc2ccc(OC)cc2)[C@H]2c3cc(C(=O)N4CCCC4)n(CCc4c[nH]c5ccc(O)cc45)c3C[C@H]2CN1C(=O)c1ccccc1 | 0.2%[8.37 µM] | 2.08µM* | 1.04µM* | -2.3% | nt | 8.2%
COc1cccc(C(=O)Nc2ccc(Oc3cccc(C(F)(F)F)c3)nc2)c1 | 7.08µM* | ? | 9.28µM* | 0.1% | -74.4* | -1.9%
Cn1c(=O)c(=O)n(C)c2cc([N+](=O)[O-])c([N+](=O)[O-])cc21 | ? | ? | -11.5% | 20µM* | -8.8 | 3.6%
CCOC(=O)CC1COCCN1C(=O)CCc1nnc(-c2ccsc2)o1 (stereo unspecified) | 16.1% | -26.2% | 11.6% | ? | 30.3 | 0.9%
CC(CC(c1ccccc1)c1ccccc1)NC(C)(C)C (stereo unspecified) | nt | nt | nt | nt | -20.2 | nt
O=C(Nc1ccc(Br)cc1)c1cc(-c2ccncc2)nc2ccccc12 | ? | nt | nt | nt | -37.2 | -9.6%
O=C(N/N=C/c1ccc([N+](=O)[O-])s1)c1ccccc1Br | 11.2µM* | 1.65µM* | ? | ? | -77.4* | -30.6%
Cc1ccccc1CC(=O)N1CCOCC1 | 0.7% | 42.3% | 8.7% | -15.5% | 2.3 | -1.1%
COc1ccc2c(c1)O/C(=C\c1ccco1)C2=O | 1.7% | 114.0% | 126.4% | 7.94µM* | 29.1 | -5.8%
CCC(=O)N1[C@@H]2Cn3c(cccc3=O)[C@H]1[C@@H](C(=O)NC1CCCCC1)[C@@H]2CO | nt | nt | nt | nt | 5.0 | nt
CCC(C)c1ccc(O)c(NC(=S)NC(=O)c2cccnc2)c1 (stereo unspecified) | -8.3% | 26.5% | ? | 0.0% | 2.6 | -3.7%
O=C(CCCCn1cnc2c(=S)nc[nH]c21)Nc1ccc(C(=O)O)c(O)c1 | 5.1% | nt | nt | nt | -73.3* | nt
Cc1cc2oc(=O)cc(CN3CCN(c4ccccc4)CC3)c2cc1Cl | nt | nt | nt | nt | -32.4 | nt
CCOc1ccc(N2C(=O)CC(Cc3cc(C)cc(C)c3)C2=O)cc1 (stereo unspecified) | -9.4% | ? | -13.6% | -0.5% | 22.6 | 0.4%
CC(=O)c1ccc(OCC(O)CN2CCN(Cc3ccc4c(c3)OCO4)CC2)cc1 (stereo unspecified) | ? | 4.15µM*! | -3.1% | -2.1% | -24.7 | 5.1%
SMILES | HCV inh | Pf growth 96h | Pf growth 48h | Sm TGR inh | HCMV antiviral | SARS PLP yeast
CCCCCCCCCCCCCCCCn1cc[n+](C)c1 | 5.62µM* | 2.08µM*! | 3.29µM* | 13.1% | -95.9* | -1.5%
CN(C)c1ccc(CNC(=O)c2cc(S(=O)(=O)N3CCOCC3)cn2C)cc1 | 2.7% | ? | 0.6% | -18.7% | 19.5 | 2.6%
Cc1cc(OCC(=O)Nc2ccc(S(=O)(=O)N3CCN(C)CC3)cc2)ccc1Cl | ? | 11.7µM* | 4.15µM* | -8.6% | -13.0 | -11.4%
O=C(Oc1cc2oc(=O)cc(-c3ccccc3)c2cc1Cl)C1CCCCC1 | -8.5% | ? | ? | 11.1% | -32.2 | -25.2%
N#Cc1nc(-c2ccc(F)cc2)oc1NCCCn1ccnc1 | nt | -29.4% | -16.8% | -19.0% | nt | -0.9%
c1ccc(CN2CCC3CC2c2c3cccc2N2CCOCC2)cc1 (stereo unspecified) | nt | nt | nt | nt | -11.0 | nt
O=[N+]([O-])c1cc2c(cc1Br)-c1ccccc1C2 | nt | nt | nt | nt | -20.7 | nt
CCC(C)OC(=O)C[N+](C)(C)CCOC1CC2CCC1(C)C2(C)C (stereo unspecified) | -9.3% | 36.2% | 0.928µM* | nt | ? | 0.9%
Cc1ccccc1SC1CCN(Cc2nc(C3CC3)no2)CC1 | 16.3% | ? | -1.0% | 1.6% | -31.1 | -0.2%
CNC(=O)C1CC(=O)N(Cc2ccc3c(c2)OCO3)C(=Nc2ccc(OC)cc2)S1 (stereo unspecified) | 6.9% | ? | ? | 3.2% | -7.4 | 1.7%
Cc1ccccc1NC(=O)NCCCN1CCN(C)CC1 | 11.9% | ? | 8.2% | -2.2% | -7.6 | 0.3%
Cn1cc(CC(=O)N2CCN(c3ccc(Cl)cc3)CC2)c2ccccc21 | ? | 11.7µM* | -8.7% | 1.9% | 5.7 | -5.6%
O=C1CN(C(=O)CSc2nc(-c3ccc(Cl)cc3)cs2)c2ccccc2N1 | 14.1µM* | ? | ? | -3.1% | ? | -14.6%
COc1cc(Br)c(/C=C/c2ccc3cccc(O)c3n2)cc1OC | 10µM* | 2.08µM* | 2.62µM* | 3.3% | -86.7* | -1.0%
Cc1nn2c(NCc3ccccn3)cc(C(C)(C)C)nc2c1-c1ccccc1 | 2.51µM* | 2.94µM* | 4.65µM* | -20.8% | -97.0* | -1.6%
Cc1nc(NCCc2ccc(S(N)(=O)=O)cc2)c2c(C)c(C)sc2n1 | 1µM* | nt | ? | -4.3% | -88.3* | -8.3%
O=C(c1cc(COc2ccc(F)cc2F)on1)N1CCN(C(=O)c2ccco2)CC1 | -22.6% | -21.7% | 2.7% | 25.1µM* | -38.1 | 1.0%
COC(=O)c1cn(NC(=O)c2ccncc2)c(=O)c2ccccc12 | 16.1% | 5.86µM* | 11.1% | 3.6% | 9.9 | -1.4%
Cc1ccc(C)c(N2CCN(C(=O)c3cc4ccccc4oc3=O)CC2)c1 | -20.0% | 9.28µM* | nt | 5.0% | -62.1* | -0.4%
CCNC(=S)Nc1cc2oc3ccccc3c2cc1OC | 22.4µM* | -2.3% | 14.7% | 25.9% | 0.0 | -3.6%

Screening data deposited in PubChem by National Center for Advancing Translational Sciences (NCATS).
